Source: PubChem BioAssay (Buhrlage Lab, Dana-Farber Cancer Institute and Novartis Institutes for BioMedical Research (Cambridge, Mass))
Compounds with a hit are over-represented: about 11% of the library has one in this group of screens.
USP17 inh: inhibitors of human USP17 deubiquitinase. purified USP17, Ub-rhodamine cleavage fluorescence, 3 h. A8MUK1. inhibition, % at 50 µM. 47,000 tested, 6.5% active
Target sequence (A8MUK1 whole entry, looked up): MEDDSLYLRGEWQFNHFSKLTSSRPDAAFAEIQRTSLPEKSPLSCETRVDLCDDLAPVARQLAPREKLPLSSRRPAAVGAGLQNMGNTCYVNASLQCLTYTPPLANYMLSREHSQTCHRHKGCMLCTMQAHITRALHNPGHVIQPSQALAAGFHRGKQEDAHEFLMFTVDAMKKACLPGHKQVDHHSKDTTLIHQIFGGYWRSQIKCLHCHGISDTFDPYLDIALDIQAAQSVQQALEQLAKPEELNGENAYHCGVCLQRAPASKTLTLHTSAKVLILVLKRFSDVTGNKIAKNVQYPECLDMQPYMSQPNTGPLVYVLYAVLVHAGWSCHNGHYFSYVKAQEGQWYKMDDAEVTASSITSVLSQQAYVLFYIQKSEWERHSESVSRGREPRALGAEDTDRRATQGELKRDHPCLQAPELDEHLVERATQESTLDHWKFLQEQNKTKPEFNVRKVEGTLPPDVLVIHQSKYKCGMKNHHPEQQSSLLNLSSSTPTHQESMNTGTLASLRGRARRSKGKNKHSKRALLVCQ
USP30 inh: blocks human USP30 ubiquitin-rhodamine cleavage; purified USP30, Ub-rhodamine cleavage fluorescence; 47,000 tested, 5.3% active; AID 1645860; Q70CQ3; inhibition, % at 25 µM
USP28 block: inhibitors of human USP28 deubiquitinase | purified USP28, Ub-rhodamine cleavage fluorescence, 30 min | 47,000 tested, 3% active | inhibition, % at 25 µM | Q96RU2
A number is an active result; i = inactive; nt = no result shown. No stated cut-off is given here; in the data, active means inhibition above about 30%; inactive means the rest.

SMILES | USP17 inh | USP30 inh | USP28 block
CN1CC[C@@H]2[C@H](C1)CN2C(=O)Nc1ccc(Cl)cc1 | i | i | i
CC(C)C12CN3CC(C(C)C)(CN(C1)C3c1ccccn1)C2O (stereo not given) | 39 | i | i
COc1ccc(S(=O)(=O)n2cc(CCN3CCS(=O)(=O)CC3)c3ccccc32)cc1 | nt | i | i
COc1ccc(NC(=O)c2cnn(Cc3ccccc3)c2)cc1OC | i | i | i
N#Cc1ccc(NC(=O)CS(=O)(=O)Cc2ccccc2)cc1Cl | i | i | i
O=C(Nc1nc2ccccc2s1)c1cccn(Cc2ccc(Cl)cc2)c1=O | i | i | i
CC12CN3CC(C)(CN(C1)C3c1ccccn1)C2 (stereo not given) | i | i | i
CCc1ccccc1NC(=O)CN1C(=O)CN=C(c2ccccc2)c2ccccc21 | i | i | i
COc1cc(N2CCCC3(COCCN(CC4CC4)C3)C2)ncn1 (stereo not given) | i | i | i
CCOc1cccc(CNC(=O)c2cn(C)c3ncccc23)c1 | i | i | i
Cc1[nH]nc2c1C(c1ccc(OCc3cccc(F)c3)cc1)SCC(=O)N2 (stereo not given) | nt | i | i
CC12CCC3C(C=CC4=CC(=O)CCC43C)C1CCC2=O (stereo not given) | i | i | i
COc1cccc2c1NC(=O)C21CCN(C(=O)Nc2ccc(F)cc2)CC1 | i | i | i
COc1cccc2c1NC(=O)C21CCN(C(=O)Nc2cccc(C)c2)CC1 | 54 | i | i
O=C1CSC(c2ccc3c(c2)OCO3)c2c(n(C3CCCC3)[nH]c2=O)N1 (stereo not given) | i | i | i
O=C1CSC(c2ccc(Cl)cc2)c2c(-c3ccccc3)nn(-c3ccccc3)c2N1 (stereo not given) | i | 32 | 43
COc1cc(C2SCC(=O)Nc3c2c(-c2ccccc2)nn3-c2ccccc2)cc(OC)c1OC (stereo not given) | i | i | 77
CCOC(=O)[C@@H]1[C@@H](c2ccccc2)CN2CCN(S(C)(=O)=O)C[C@H]12 | i | i | i
COc1cccc(C2SCC(=O)Nc3c2c(C)nn3-c2nc(C)cc(C)n2)c1 (stereo not given) | i | i | i
O=C1CC2(CCNCC2)CN1Cc1ccc(F)cc1 | i | i | i
Cn1cc(CN2CCO[C@@H]3CC(COc4ccccn4)C[C@H]32)cn1 (stereo not given in full) | i | nt | nt
C=Cc1cc(OC)c2c(c1)c(=O)oc1c2cc(OC)c2c(O)ccc(C3OC(C(C)O)C(O)C3O)c21 (stereo not given) | i | i | i
CCOC(=O)c1c(C)n(C2CC2)c2ccc(OC)cc12 | i | i | 37
CC12CN3CC(c4ccccc4)(CN(C1)C3c1ccccn1)C2=O (stereo not given) | i | i | i
O=C1CC[C@]2(O)c3c(ccc(O)c31)-c1ccc(O)c3c1[C@H]2[C@@H]1O[C@@H]1C3=O | i | i | i
SMILES | USP17 inh | USP30 inh | USP28 block
Cc1nn(C2CCCC2)c2c1C(c1ccc3c(c1)OCO3)SCC(=O)N2 (stereo not given) | i | 30 | i
COc1ccc(C2(CCNCc3ccc(Cl)cc3)CCOC(C)(C)C2)cc1 (stereo not given) | i | 34 | i
CC(C)=CCOC(C)(C)[C@H]1OC2CC[C@@]3(C)C(CCC4Cc5c([nH]c6ccccc56)[C@@]43C)C23OC3[C@@H]1O (stereo not given in full) | 87 | 84 | 88
CC(C)CN1C(=O)c2ccccc2C(C(=O)N2CCC3(CC2)OCCO3)C1c1cccs1 (stereo not given) | i | i | i
c1csc(CCN2CCc3nc4cccnc4cc3C2)c1 | i | i | i
CN=C(N)NCCC/C=C/CCC[C@H](C)C[C@H](C)C1OC(=O)C(C)C(O)/C=C/C(C)C(O)CC(O)C(C)C(O)CCC(C)C(O)CC2(O)OC(CC(OC(=O)CC(=O)O)CC(O)CC(O)C(C)C(O)/C=C/C=C/C1C)CC(O)C2O (stereo not given in full) | 32 | i | 34
O=C(NCc1cccnc1)c1cccn(Cc2ccc(Cl)cc2)c1=O | i | 32 | i
CN1C(=O)C23SSC1(CO)C(=O)N2C1Nc2ccccc2C1(C12c4ccccc4NC1N1C(=O)C4(CO)SSC1(C(=O)N4C)C2O)C3O (stereo not given) | i | i | i
CN1C(=O)[C@@]23CC4=CC=C[C@H](O)C4N2C(=O)[C@]1(CO)SS3 (stereo not given in full) | i | 35 | i
C=C(C)[C@H]1O[C@H]2CC[C@@]3(C)[C@@](O)(CC[C@H]4[C@@H]5OC(C)(C)[C@H]6C[C@@H]7C(=C)Cc8c(Cl)cc9[nH]c(c5c9c8[C@@]76O)[C@]43C)[C@]23O[C@@H]3[C@H]1O | i | i | i
O=C(Nc1ccccn1)c1c(O)c2ccccc2n(Cc2ccccc2)c1=O | i | i | i
O=C(CN1C(=O)CSc2ncccc21)N1CCC2(CC1)OCCO2 | i | i | i
COc1cc(C2SCC(=O)Nc3c2c(=O)[nH]n3C2CCCCCC2)cc(OC)c1OC (stereo not given) | i | i | i
Cc1ccc(C)c(Cn2cccc(C(=O)Nc3ccccn3)c2=O)c1 | i | i | 34
Cc1ccccc1COc1ccc(C2SCC(=O)Nc3n[nH]c(C)c32)cc1 (stereo not given) | 36 | 41 | i
O=C1CC2(CCNCC2)CC(=O)N1CC1CC1 | i | i | i
COC(=O)C[C@@H]1C/C=C/C(=O)O[C@H]([C@H](C)[C@@H](OC)/C(C)=C/C=C/C(C)=C/c2coc(C)n2)C[C@H](O)[C@@]2(C)O[C@@H]2/C=C/[C@@H](C)[C@H](O)C1 | i | i | i
O=C(c1nc(-c2ccncc2)no1)N1CCC2(CC1)OCCO2 | i | i | i
